Results on 40 compounds are retold here after PubChem BioAssay (NCI).

SMILES strings stand for the structures. Compounds without any hit were thinned out: in the full panel of roughly 83,000, 20% have a hit.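 Treatment: one concentration, 48 hours, 96-well format. Scoring: percent growth, with anything below 10 considered active.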 Unmarked numbers belong to inactive results. Active and inactive are the calls of the source.

This assay deals with HL-60(TB) leukemia. Description: NCI-60 one-dose screen, 48 h (100 = growth as untreated, 0 = no growth, -100 = all killed). As to conditions: 10 µM unless noted.
Take `CCOC(=O)C1=C(C)NC(C)=C(C(=O)OCC)C1c1cc(Br)c(O)c(OC)c1`: the growth is 6.74% (active).
The result for `C=CC(=O)Nc1ccc(Oc2nccc(Nc3nnc(-c4ccc(C)cc4)s3)n2)cc1` reads 41.6%.
The value for `CCCCOC(=O)c1ccccc1O` was 93.2%; that for `CCCCCCCCCCC(C(O)c1ccccc1)N1CCCCC1` (stereo not given) was -28.5% (active); that for `CN(C)c1cccc2[nH]c(-c3[nH]ncc3Nc3ccnc(N)n3)nc12` was -42.7% (active).
The value for `Cc1nc(O)cc(=O)[nH]1` was 97%; that for `CCN1C(=O)N(CC)C2C1NC(=S)N2/N=C/C=C/c1cccs1` (stereo not given) was -41.3% (active); that for `O=C1CCC(C(=O)N/N=C/c2ccc([N+](=O)[O-])cc2)N1` (stereo not given) was 96.7%.
Consider `COc1cccc(NC(=O)c2c(-c3ccccc3)c(-c3ccccc3)n[nH]c2=O)c1`, for which the growth is 95.5%.
Regarding `COc1cccc2c(=O)c3c(sc12)c(NCCCN)nc1ccccc13`, the growth is 44.2%.
The value for `COc1cc(OC)cc(-c2ccc(-c3ccc(C(=N)N)cn3)s2)c1` was -25.4% (active); that for `Cc1c(Cl)cccc1NCN1C(=O)c2ccccc2C1=O` was 113%; that for `COc1cccc(CNc2nnc(C)c(C)n2)c1O` was 95.9%.
The value for `CSCc1ncc(-c2ccc(C(F)(F)F)cc2)c(NC2CCCCCC2)n1` was 20.7% [25 µM]; that for `Cc1ccc(C(=O)N/N=C/c2cccc(Oc3ccccc3)c2)cn1` was 9.21% (active); that for `CSC(=S)N/N=C(\C)c1ccccn1` was -12.1% (active).
The result for `O=C(Nc1ccccc1CNc1nc(Nc2ccc(OCCN3CCCC3)cc2)ncc1Cl)NC1CCCCC1` reads 99.9%.
On to `COc1c(CCC[P+](c2ccccc2)(c2ccccc2)c2ccccc2)cc2c(c1OC)OCO2`, for which the growth is 10.2%.
The result for `O=S(=O)(NCCCNc1nccc(-c2c(-c3cccc(F)c3)nc3occn23)n1)c1ccc(F)cc1` reads 5.83% (active); that for `NS(=O)(=O)c1cc(=O)[nH]c(=O)[nH]1`, 114%; that for `COc1cnc2c(c1)C(=O)c1c-2n(CCCNCCN2CCOCC2)c(=O)c2cc([N+](=O)[O-])ccc12`, -15.7% (active).
`CC1(C)c2ccccc2C(=O)C1(Br)Cc1ccccc1` (stereo not given): the growth is 9.51% (active).
For the compound `COc1ccc(NC(=O)c2sc3nc(C)c(C(=O)c4ccc(OC)cc4)cc3c2N)cc1`, the growth is 6.31% (active).
As to `O=C1c2ccc3c4c(ccc(c24)C(=O)N1CCCCO)C(=O)N(CCCCO)C3=O`, the growth is 7.09% (active).
The result for `C#C[C@H]1CCCCCC1O` (stereo not given in full) reads 96.1%; that for `COC(=O)[C@@H]1[C@H](O)[C@H](C)[C@H](O)[C@H](C)/C=C\C=C(C)C(=O)Nc2c(C)c(OC(C)=O)c3c(c2O)C(=O)C(C)=C2OCOC(=C23)C(C)=C[C@@](C)(O)[C@H](O)[C@@H](C)[C@H]1OC(C)=O`, 119%; that for `N[C@@H](Cc1ccccc1)[C@@H](O)C(=O)NCc1ccc(F)cc1`, 101%.
The result for `CCOC(=O)c1c(C)n(-c2ccc(Cl)cc2)c2ccc(OC(=O)/C=C/c3ccccc3)cc12` reads 57.1%; that for `O=C1/C(=C/c2ccc(OCc3ccccc3)cc2)Oc2cc(OCCN3CCCCC3)ccc21`, 80.9%.
For the compound `c1csc(-c2ccc(CNc3c4ccccc4nc4ccccc34)cc2)c1`, the growth is -56.7% (active).
Take `O=S(=O)(NCCNc1cc(-c2c(-c3cccc(O)c3)nc3sccn23)ccn1)c1ccc(Cl)cc1`: the growth was 84.3%.
Turning to `COc1ccc(CNc2ccc3nc(NC(=O)CN4CCCCCC4)sc3c2)cc1`, the growth was 47.4%.
The result for `O=CCCCOCc1ccccc1` reads 100%.
With `O=C(Nn1cnc2ccccc21)N1CCCC1`, the growth was 87.1%.
Take `Cn1ccc(Nc2nccc(Oc3ccc(C(=O)Nc4cccc(F)c4)c(Cl)c3)n2)c1`: the growth was 95.4%.
On to `O=C1NC(=S)S/C1=C\c1cccc([N+](=O)[O-])c1`, for which the growth is 83.8%.
Regarding `CC1C(C)N(C(=O)CCl)c2ccccc2N1C(=O)CCl` (stereo not given), the growth was -56.9% (active).
The result for `COc1ccc2nc(-c3ccc(-c4noc(-c5cc(OC)c(OC)c(OC)c5)n4)cc3)[nH]c2c1` reads 74.4%; that for `CCN(CC)CCSCCN(CC)CC`, 100%.
The value for `COC(=O)C1C(O)C(C)C(O)C(C)C=C(C)C2=C3C(=C(C)C(=O)c4c(O)c(c(C)c(OC(C)=O)c43)NC(=O)C(C)=C/C=C\C(C)C(O)C(C)C1O)OCO2` (stereo not given) was 141%.
